According to PubChem BioAssay AID1345083 (National Center for Advancing Translational Sciences (NCATS), 2018):
The whole screen tested about 94,000 compounds, of which about 6,200 (6.6%) were called active. Another 31% or so got no clear call; they are omitted. The sample holds actives, similar compounds and a random draw of the others, so the mix is not that of the screen. The call rests on the fitted dose curve; in most records, active means well fitted inhibition curve with a large enough effect; inconclusive means small, poorly fitted or top-dose-only effect; inactive means flat fitted curve, though single readings scatter.
On the % scale 0 is the no-effect control and ±100 the full control effect; potency means the concentration at half of the fitted maximal effect.

Assay: Cytotoxic Profiling in HEK 293 Cell Line of Diverse Libraries Using Quantitative High-Throughput Screening; further: nearly all actives have a fitted effect of over 60% in size
Details: HEK 293 viability, ATP luminescence (CellTiter-Glo), 48-72 h; series mostly up to 115 µM; activity change, negative = cytotoxicity: at the top concentration
Summary of the method: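 qHTS cytotoxicity; HEK 293, 250 cells/well; compound pinned; 48 or 72 hr, 37 degree Celsius, 5% CO2, 95% humidity; CellTiter-Glo, 10 min RT; luminescence (ATP).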
With `COCC(=O)NC[C@H]1C[C@@H]2CCN1C[C@@H]2CN1CCN(C)CC1` the “activity change, negative = cytotoxicity” value was -12.1% [at 172 µM] (inactive). In the case of `Cn1nc(-c2cccs2)cc1[C@H]1CN2CC[C@H]1C[C@@H]2CNC(=O)Nc1ccccc1`, the Potency is reported as 112 µM (active). For `CC(C)N1C[C@@H]2OCC(=O)N(Cc3cccnc3)[C@@H]2C1`, the “activity change, negative = cytotoxicity” value was -2.45% [at 230 µM] (inactive). With `O=C(Nc1ccccc1)[C@H]1CN2CCC1C[C@@H]2Cn1cc(CO)nn1` (some centres not stated) the “activity change, negative = cytotoxicity” value was -2.81% [at 172 µM] (inactive). For `COc1ccccc1-c1cc([C@H]2CN3CC[C@H]2C[C@@H]3CNC(C)=O)n(C)n1`, the “activity change, negative = cytotoxicity” value was -4.81% [at 172 µM] (inactive). For `COc1ccc(-c2cc([C@H]3CN4CC[C@H]3C[C@@H]4CNC(=O)c3ccccc3)n(C)n2)cc1OC`, the “activity change, negative = cytotoxicity” value was -10.2% (inactive). In the case of `CC(C)NC(=O)NC[C@H]1C[C@@H]2CCN1C[C@@H]2CN1CCCC1`, the “activity change, negative = cytotoxicity” value is reported as 2.65% [at 172 µM] (inactive). With `C#CCN1C(=O)[C@@H]2[C@H](c3ccccc31)[C@@H](C(=O)OCC)[C@@H](c1ccccc1)N2C(=O)COC` the Potency was 44.7 µM (active). In the case of `CCCCOC(=O)N1C[C@H](C(=O)OCC)[C@H]2c3ccccc3N(C)C(=O)[C@]21C`, the “activity change, negative = cytotoxicity” value is reported as -18.1% [at 57.5 µM] (inactive). With `Cc1nc(-c2ccc(C(F)(F)F)cc2)cc([C@H]2CN3CC[C@H]2C[C@@H]3CNC(=O)c2ccco2)n1` the Potency was 20 µM (active). For `O=C([C@H]1CN2CCC1C[C@@H]2Cn1cc(-c2ccccc2)nn1)N1CCOCC1` (some centres not stated), the “activity change, negative = cytotoxicity” value was 0.574% [at 172 µM] (inactive). With `CCNC(=O)N1CC2CN(C(C)C)CC(C1)O2` the “activity change, negative = cytotoxicity” value was -6.72% (inactive). For `Cn1nc(-c2ccc(F)cc2)cc1[C@H]1CN2CC[C@H]1C[C@@H]2CNCc1ccccn1`, the Potency was 63.1 µM (active). For `Cc1ccc(C(=O)NC[C@H]2C[C@@H]3CCN2C[C@@H]3c2cc(-c3ccco3)nc(C)n2)cc1`, the Potency was 79.4 µM (active). In the case of `C=C[C@H]1CN2CC[C@H]1C[C@@H]2CNC(=O)c1ccc(C(F)(F)F)cc1`, the “activity change, negative = cytotoxicity” value is reported as -7.78% [at 172 µM] (inactive). In the case of `CCCCc1cn(C[C@H]2C[C@@H]3CCN2C[C@@H]3C(=O)NCCNC(C)=O)nn1`, the “activity change, negative = cytotoxicity” value is reported as -2.52% [at 172 µM] (inactive). In the case of `O=C(Nc1ccc(Cl)cc1)N1C[C@@H]2C[C@H](C1)c1c(-c3ccccc3F)ccc(=O)n1C2`, the “activity change, negative = cytotoxicity” value is reported as -4.3% (inactive). For `CN1C[C@H]2CN(Cc3cnn(C)c3)CCN2C1=O`, the “activity change, negative = cytotoxicity” value was -15.1% [at 230 µM] (inactive). For `CC1=NOC2(CCN(Cc3c[nH]c4ccccc34)CC2)C1`, the “activity change, negative = cytotoxicity” value was 4.67% [at 172 µM] (inactive). With `Cc1ccc([C@@H]2CN(Cc3ncc[nH]3)[C@@H]3C4CCN(CC4)[C@@H]32)cc1` the “activity change, negative = cytotoxicity” value was 3.55% (inactive). With `CN(C)[C@@H]1CN(C(=O)Cc2ccc(F)cc2)C[C@H]1CO` the “outcome” value was “inactive”. In the case of `Cc1nc(-c2ccccc2)cc([C@H]2CN3CC[C@H]2C[C@@H]3CNC2CCOCC2)n1`, the Potency is reported as 31.6 µM (active). For `CN(C)C(=O)[C@H]1CN2CCC1C[C@@H]2Cn1cc(-c2ccc(-c3ccccc3)cc2)nn1` (some centres not stated), the “activity change, negative = cytotoxicity” value was -17.4% [at 172 µM] (inactive). For `COc1ccc(-c2cc([C@H]3CN4CC[C@H]3C[C@@H]4CNC(=O)C3CC3)n(C)n2)cc1OC`, the “activity change, negative = cytotoxicity” value was -9.12% [at 172 µM] (inactive). For `CNC1CCOCC1`, the “outcome” value was “inactive [at 287 µM]”. In the case of `O=S1(=O)NCC2(CCN(Cc3ccc(Cl)s3)C2)Oc2ncccc21` (configuration not stated), the “outcome” value is reported as “inactive”. In the case of `O=C([C@H]1CN2CCC1C[C@@H]2Cn1cc(CCO)nn1)N1CCCC1` (some centres not stated), the “outcome” value is reported as “inactive [at 172 µM]”. In the case of `Cc1nc(-c2ccccc2)cc([C@H]2CN3CC[C@H]2C[C@@H]3CNC2CCN(C)CC2)n1`, the Potency is reported as 28.2 µM (active). With `CC(=O)NCCNC(=O)[C@H]1CN2CCC1C[C@@H]2Cn1cc(-c2ccc(C(C)(C)C)cc2)nn1` (some centres not stated) the “activity change, negative = cytotoxicity” value was -3.54% (inactive). With `COc1ccccc1-c1cc([C@H]2CN3CC[C@H]2C[C@@H]3CNC(=O)c2ccco2)nc(C)n1` the “activity change, negative = cytotoxicity” value was -23.8% [at 172 µM] (inactive). For `FC(F)(F)CN1C2CCC1CN(c1cccc(Cl)n1)C2`, the “outcome” value was “inactive”. With `Nc1cccc(-c2cn(C[C@H]3CC4CCN3C[C@@H]4C(=O)NCc3ccc(F)cc3)nn2)c1` (some centres not stated) the “activity change, negative = cytotoxicity” value was -7.43% [at 172 µM] (inactive). In the case of `CC(=O)Nc1ccc(-c2ccc3n(c2=O)C[C@H]2C[C@@H]3CN(C3CCN(C)CC3)C2)cc1`, the “activity change, negative = cytotoxicity” value is reported as -24.1% [at 172 µM] (inactive). In the case of `COc1ccccc1-c1cc([C@H]2CN3CC[C@H]2C[C@@H]3CNC(=O)c2ccco2)n(C)n1`, the “activity change, negative = cytotoxicity” value is reported as 4.65% [at 172 µM] (inactive). In the case of `COCC1CN(Cc2ccsc2)CC12CCNCC2` (configuration not stated), the “activity change, negative = cytotoxicity” value is reported as -27.7% (inactive). With `O=C(Nc1ccc2n(c1=O)C[C@H]1C[C@@H]2CN(C(=O)c2ccccn2)C1)c1ccc(F)cc1` the “activity change, negative = cytotoxicity” value was -3.73% [at 172 µM] (inactive). For `COc1ccc(CC(=O)N2C[C@@H]3CC[C@H](C2)N(CC2CCC2)C3)c(OC)c1`, the “activity change, negative = cytotoxicity” value was -22.9% (inactive). For `COc1ccc(C(=O)NC[C@H]2C[C@@H]3CCN2C[C@@H]3c2cc(-c3ccccc3)nn2C)cc1`, the Potency was 89.1 µM (active). With `Cn1cccc1CN1CCC2(COc3ccncc3[S+](=O)([O-])N2)C1` (configuration not stated) the “activity change, negative = cytotoxicity” value was -7.93% (inactive). For `C[S+](=O)([O-])N1CCC2(CC1)CC(c1cccnc1)=NO2`, the “activity change, negative = cytotoxicity” value was 0.463% (inactive). With `Cn1nc(-c2cccs2)cc1[C@H]1CN2CC[C@H]1C[C@@H]2CNC(=O)CCCC(=O)O` the “outcome” value was “inactive [at 172 µM]”. For `COc1cccc(C(=O)N2CCC3(CC2)NCc2ccccc2-n2ccnc23)c1`, the “activity change, negative = cytotoxicity” value was -24.7% (inactive). For `CCCSc1ncc(CN2CC[C@H]3CNC[C@H]32)cn1`, the “activity change, negative = cytotoxicity” value was -10.3% (inactive). For `O=C(NC[C@H]1C[C@@H]2CCN1C[C@@H]2CN1CCN(c2ncccn2)CC1)c1ccc(C(F)(F)F)cc1`, the “activity change, negative = cytotoxicity” value was -17.4% (inactive). For `COc1ccccc1-c1ccc(N2CC3CC(C2)c2cccc(=O)n2C3)nn1` (configuration not stated), the “activity change, negative = cytotoxicity” value was 1.75% (inactive). For `O=C(COc1ccccc1)N1C[C@@H]2C[C@H](C1)c1c(-c3ccccc3F)ccc(=O)n1C2`, the “activity change, negative = cytotoxicity” value was -23.1% [at 172 µM] (inactive). For `Cc1ccccc1-c1ccc2n(c1=O)C[C@H]1C[C@@H]2CN(C(=O)CSCC(=O)O)C1`, the “activity change, negative = cytotoxicity” value was -1.03% [at 172 µM] (inactive).
